Only some compounds are listed: those with a hit (about 5.4% of all), similar ones and a draw of the others.
CSC inhib – cancer stem cell viability inhibitors, primary screen, luminescence | cancer stem cell-like cells viability | AID 2717, 2010 | 300,000 compounds, 1.1% hits | inhibition, % at 7.5 µM; in the data active means inhibition above about 75%; inconclusive means no clear call, values can overlap the other calls; tested in HMLE shEcad cells
PP1 inh – PP1-alpha phosphatase inhibitors, primary screen, counter-screen for PP5 inhibitor project, biochemical, fluorescence, OMFP substrate, single point | 320,000 compounds, 0.9% hits | inhibition, % at 6.7 µM | purified PP1alpha | AID 2235, 2010;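 active means inhibition above the mean inhibition of all tested compounds plus 3 SD, computed separately for each screening campaign, cut at about 15% in these data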
PP5 primary – PP5 phosphatase inhibitors, primary screen, biochemical, fluorescence. purified PP5c, OMFP substrate fluorescence. inhibition, % at 6.7 µM. 320,000 compounds, 0.18% hits. AID 1987, 2009;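 active means inhibition above the campaign's mean inhibition across all tested compounds plus 3 SD, cut at about 9.5% in these data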
Target sequence (P53041 whole entry, looked up): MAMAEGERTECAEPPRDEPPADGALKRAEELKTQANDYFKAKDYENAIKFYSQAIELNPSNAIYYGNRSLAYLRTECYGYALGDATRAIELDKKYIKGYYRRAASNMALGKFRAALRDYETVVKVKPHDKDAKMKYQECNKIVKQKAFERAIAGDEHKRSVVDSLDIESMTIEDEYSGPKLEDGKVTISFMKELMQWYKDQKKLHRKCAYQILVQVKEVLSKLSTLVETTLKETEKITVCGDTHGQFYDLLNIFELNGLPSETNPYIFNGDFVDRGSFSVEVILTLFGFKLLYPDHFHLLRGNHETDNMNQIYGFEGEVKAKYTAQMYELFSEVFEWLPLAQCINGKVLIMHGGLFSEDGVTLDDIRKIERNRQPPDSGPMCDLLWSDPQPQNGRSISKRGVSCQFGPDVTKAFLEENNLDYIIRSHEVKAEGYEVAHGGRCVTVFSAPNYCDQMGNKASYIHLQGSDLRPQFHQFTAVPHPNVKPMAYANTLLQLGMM
Calb FLC – C. albicans growth inhibition with fluconazole, primary screen, CaCi-2 strain, Alamar Blue fluorescence; C. albicans CaCi-2 (fluconazole-resistant clinical isolate) + fluconazole, 48 h; growth inhibition, % (concentration not given with the values); 300,000 compounds, 0.57% hits;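 active means growth inhibition above about 58% in most replicates, limit read from the data, passing the limit was not always enough; inconclusive means exactly half the replicates above a set limit; inactive means most replicates below a set limit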;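 further: all wells also contain fluconazole at 8 µg/ml as a sub-toxic cotreatment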
ALR H2O2 inh – inhibitors of human ALR sulfhydryl oxidase, primary screen, biochemical, H2O2 detection, HRP-luminol luminescence, single point; FAD-linked sulfhydryl oxidase ALR (Homo sapiens), P55789; purified ALR, DTT oxidation; inhibition, % (no concentration beside the values); 290,000 compounds, 3.8% hits; AID 485317, 2010;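 active means mean replicate inhibition above about 79%, with every replicate also reaching it, limit read from the data; inconclusive means only one of the two criteria met; inactive means mean below limit and not every replicate reaching it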
Target sequence (P55789 whole entry, looked up): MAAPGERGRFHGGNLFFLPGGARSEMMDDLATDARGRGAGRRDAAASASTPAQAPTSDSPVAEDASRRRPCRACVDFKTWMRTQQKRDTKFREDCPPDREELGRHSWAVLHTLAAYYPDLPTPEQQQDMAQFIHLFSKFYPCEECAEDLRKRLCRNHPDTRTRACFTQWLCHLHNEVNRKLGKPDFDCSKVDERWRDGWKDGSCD
PP5 conf – PP5 phosphatase inhibitors, confirmation, biochemical, fluorescence, human; AID 2331, 2010; inhibition, % at 6.7 µM; shares compounds with PP5 primary; Purified PP5, fluorogenic phosphatase substrate; 460 compounds, 22% hits; in the data active means inhibition above about 9.5%
PP1 inh counter – PP1 phosphatase inhibitors, counter-screen for PP5 inhibitor project, biochemical, fluorescence, triplicate. inhibition, % at 6.7 µM. shares compounds with PP5 primary. PP1 enzyme, fluorescent phosphatase substrate. 460 compounds, 4% hits; in the data active means inhibition above about 16%
PP1 confirm – PP1 phosphatase inhibitors, confirmation, biochemical, fluorescence, OMFP substrate, triplicate; purified PP1alpha; shares compounds with PP1 inh; inhibition, % at 6.7 µM; 1,900 compounds, 52% hits;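 active means mean PP1 inhibition above a set limit taken from the earlier primary screen, cut at about 15% in these data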
PP5 inh counter – PP5 phosphatase inhibition by PP1 hits, confirmation, counter-screen for PP1 inhibitor project, biochemical, fluorescence, triplicate. shares compounds with PP1 inh. purified PP5c, OMFP fluorescence. inhibition, % at 6.7 µM. 1,900 compounds, 4% hits;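 active means mean PP5 inhibition over triplicate wells above about 9.5% taken from the earlier PP1 screen, limit read from the data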
Hits are given with their value; - = inactive; ? = inconclusive; . = not tested or not shown.

SMILES | CSC inhib | PP1 inh | PP5 primary | Calb FLC | ALR H2O2 inh | PP1 confirm | PP5 inh counter | others
COC(C(=O)N/N=C(\C)CC(=O)Nc1ccc(Cl)cc1C)c1ccccc1 (stereo not drawn) | - | - | - | - | - | . | .
Nc1nc(N)c2cc(Sc3ccc4ccccc4c3)ccc2n1 | 119 | 23 | - | 100 | - | - | -
O=C(O)CCC(=O)N1CCOc2ccc(Cl)cc21 | - | - | - | - | - | . | .
O=C(NNC(=O)c1csc(-c2cccnc2)n1)c1ccccc1 | - | - | - | - | - | . | .
O=C(O)C1C2C=CC(O2)C1C(=O)Nc1cccc(C(F)(F)F)c1 (stereo not drawn) | - | - | 33 | - | - | . | . | PP5 conf=-;PP1 inh counter=-
Oc1ccc(/C=N/NC(=S)Nc2cccnc2)c(O)c1O | . | . | . | - | . | . | .
COc1ccc(/C=C(\C#N)C(=O)NCc2ccccc2)cc1O | . | - | - | - | . | . | .
Cc1ccc(NC(=O)CSc2nc3nc(C)cc(C)c3c(=O)[nH]2)cc1 | - | - | - | - | - | . | .
COc1cc(/C=C/c2ccc3cccc(O)c3n2)cc(OC)c1OC | - | - | - | - | - | . | .
O=C(O)[C@@H](c1ccccc1)N1Cc2ccccc2C1=O | - | 24 | - | - | - | 35 | -
Cc1ccc(S(=O)(=O)N2[C@@H](c3ccc(Cl)cc3)C(C(=O)O)=CC[C@H]2c2ccc(Cl)cc2)cc1 | - | 21 | - | . | - | - | -
COC(=O)C(N)Cc1ccc(O)cc1 (stereo not drawn) | . | - | - | - | - | . | .
CC(=O)Nc1ccc(Br)c(Cl)c1 | - | - | 11 | - | - | . | . | PP5 conf=-;PP1 inh counter=-
CCCCCC(=O)Cc1cc(O)cc2c1C(=O)Oc1cc(O)c(C(=O)O)c(CCCCC)c1O2 | - | 29 | - | - | . | 38 | -
COc1ccc(/C=N\NC(=O)c2cc(O)c(O)c(O)c2)cc1COc1ccc(C(=O)OCC(C)C)cc1 | - | 27 | - | - | - | 25 | -
COc1ccc(C2NC(=O)CCC2[N+](=O)[O-])cc1 (stereo not drawn) | - | - | - | - | - | . | .
CCOC(=O)c1cc(-c2cccs2)nc2c1c(C)nn2-c1ccccn1 | 103.9 | 22.6 | - | - | . | 24.7 | -
C=CCn1c(SCC(=O)N2CCOCC2)nc2scc(-c3ccco3)c2c1=O | - | - | - | - | - | . | .
O=C(CSc1ncnc2sc3c(c12)CCC3)NCC1CCCO1 (stereo not drawn) | - | - | - | . | - | . | .
Cc1csc(NC(=O)C2C3C=CC(O3)C2C(=O)O)n1 (stereo not drawn) | - | - | 16 | - | 98 | . | . | PP5 conf=15;PP1 inh counter=-
O=C(NC1CCCCCC1)C1c2ccccc2C(=O)N1Cc1ccco1 (stereo not drawn) | - | - | 11 | - | - | . | . | PP5 conf=-;PP1 inh counter=-
Cc1cc(=O)[nH]c(N/N=C/c2cccc(Br)c2)n1 | - | - | - | - | - | . | .
CC(C)Nc1nc(NC(C)C)nc(N(C)N)n1 | - | - | - | - | - | . | .
CC1CC(C)CN(CC(O)COC2CC(C)CC(C)(C)C2)C1 (stereo not drawn) | - | - | - | - | - | . | .
CCCCOc1ccc(C2C(C(=O)c3ccc(C)o3)=C(O)C(=O)N2CC2CCCO2)cc1 (stereo not drawn) | - | 20 | - | - | - | 27 | -
SMILES | CSC inhib | PP1 inh | PP5 primary | Calb FLC | ALR H2O2 inh | PP1 confirm | PP5 inh counter | others
CCCCSc1nc(C)cc(SCC(=O)N/N=C/c2cccc(OC)c2O)n1 | ? | 20.8 | - | - | - | - | -
C=CCn1c(NC(=O)c2ccccc2Cl)c(C#N)c2nc3ccccc3nc21 | - | - | 11 | - | - | . | . | PP5 conf=28;PP1 inh counter=-
N#CC1=C2N=C(N)c3c(sc4c3CCCCC4)N2C2=C(C(=O)CCC2)C1c1ccccc1 (stereo not drawn) | - | 17.7 | - | - | - | - | -
CCOc1cccc(CN2CCCC(N3CCN(c4cccc(Cl)c4)CC3)C2)c1O (stereo not drawn) | - | - | - | - | . | . | .
CC(C)[C@H](NC(=O)c1ccccc1Cl)C(=O)Nc1nc(-c2ccccn2)cs1 | - | 18 | - | - | - | 27 | -
Cc1sc(NC(=O)Cn2[nH]c(=O)c3ccccc3c2=O)nc1-c1ccccc1 | - | 29 | - | - | ? | 27 | -
Cc1ccc(S(=O)(=O)N2CCOCC2)cc1NC(=O)COC(=O)CSc1ccc(Br)cc1C | - | - | 11 | - | - | . | . | PP5 conf=-;PP1 inh counter=-
O=S(=O)(c1ccc(Br)cc1)N1CCN=C1SCc1cccnc1 | - | - | - | ? | ? | . | .
COc1cccc(/C=N/NC(=O)C(=O)Nc2ccccc2OC(F)(F)C(F)F)c1O | 108 | 20 | - | 109 | - | 27 | -
COC(=O)c1sc(N2C(=O)C(O)=C(C(=O)c3ccc(C)o3)C2c2cccs2)nc1C (stereo not drawn) | - | 23 | - | - | ? | 21 | -
O=C(Nc1cccnc1)c1cc(-c2cccc(Br)c2)nc2ccccc12 | - | - | - | - | - | . | .
Clc1cccc(-c2nc(NCCN3CCOCC3)c3ccccc3n2)c1 | - | - | - | - | - | . | .
CC1(c2ccco2)NC(=O)NC1=O (stereo not drawn) | - | - | - | - | - | . | .
O=C(CSc1cccc[n+]1[O-])NC(=O)c1ccc(OC(F)F)cc1 | . | - | - | - | . | . | .
CS(=O)(=O)N1CCN(c2ccc(NC(=O)c3ccc(-c4ccc(Cl)cc4)o3)cc2)CC1 | - | - | - | - | - | . | .
CCC1CCCCN1S(=O)(=O)c1ccc(C(=O)Nc2nnc(-c3cccs3)o2)cc1 (stereo not drawn) | - | 41 | - | . | 98 | 33 | -
O=C(Nc1nnc(-c2cccs2)o1)c1cccc(C(F)(F)F)c1 | - | 20 | - | - | - | 18 | -
S=C(NCCCN1CCOCC1)N1CCOCC1 | - | - | - | - | - | . | .
N#C/C(=C/c1ccc(-c2ccc(S(N)(=O)=O)cc2)o1)c1nc2ccccc2s1 | - | 20 | - | . | - | 22 | -
O=C(Cc1ccccc1[N+](=O)[O-])NCc1ccc(Cl)cc1 | - | - | - | - | - | . | .
CCOC(=O)Nc1sc(C)nc1-c1ccccc1 | - | - | - | - | - | . | .
CC1(C)C2CC=C(/C=N/NC(=O)C(N)=O)C1C2 (stereo not drawn) | - | - | - | - | - | . | .
